Inconclusive results are not listed. Active and inactive are the calls of the source. Calls follow the shape of the dose curve; as a rule, active = well fitted inhibition curve with a large enough effect; inconclusive = small, poorly fitted or top-dose-only effect; inactive = flat fitted curve, though single readings scatter.
What follows are compounds tested against Tyrosyl-DNA phosphodiesterase 1 (Homo sapiens) (UniProt Q9NUW8) (assay: Confirmation Assay for Inhibitors of Tyrosyl-DNA Phosphodiesterase (TDP1) (AID 489007; also: nearly all actives have a fitted effect of over 40% in size)). Settings: recombinant human TDP1 enzymatic activity, dose-response.
Procedure, shortened: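 Loss of AlphaScreen signal reports Tdp1 cleavage of a dual-labelled DNA substrate. Conditions: 1 nM E. coli-derived enzyme, 15 nM substrate, 15 min compound preincubation, 5 min reaction, 10 min bead incubation, all at room temperature.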
Potency is read from the fitted curve at half-maximal effect.

Tyrosyl-DNA phosphodiesterase 1 (Homo sapiens), sequence (Q9NUW8 whole entry, looked up): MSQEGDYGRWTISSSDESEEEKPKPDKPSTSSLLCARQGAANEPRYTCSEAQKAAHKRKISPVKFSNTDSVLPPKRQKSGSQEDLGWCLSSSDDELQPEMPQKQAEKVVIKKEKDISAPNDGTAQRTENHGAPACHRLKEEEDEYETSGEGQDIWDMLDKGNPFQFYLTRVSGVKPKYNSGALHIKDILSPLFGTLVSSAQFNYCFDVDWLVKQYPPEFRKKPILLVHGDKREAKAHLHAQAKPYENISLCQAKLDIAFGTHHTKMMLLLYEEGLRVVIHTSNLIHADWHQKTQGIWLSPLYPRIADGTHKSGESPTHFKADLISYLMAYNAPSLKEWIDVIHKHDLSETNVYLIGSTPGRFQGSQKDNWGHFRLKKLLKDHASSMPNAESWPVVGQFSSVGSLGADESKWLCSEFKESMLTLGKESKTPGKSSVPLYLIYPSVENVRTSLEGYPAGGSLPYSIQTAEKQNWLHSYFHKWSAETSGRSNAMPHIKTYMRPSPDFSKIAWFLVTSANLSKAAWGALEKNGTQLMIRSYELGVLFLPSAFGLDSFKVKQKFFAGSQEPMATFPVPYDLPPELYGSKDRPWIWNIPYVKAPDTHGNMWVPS

Potency, active:
CCOC(=O)c1sc2nc3c(SCCC(=O)O)cc(C(=O)c4cc(OC)ccc4O)cn3c(=O)c2c1C 2.82 µM
Cc1ccc(S(=O)(=O)N2CCCCC2)cc1C(=O)Nc1ccc(S(=O)(=O)Nc2ncccn2)cc1 14.1 µM
O=C1C2C3C=CC(C3)C2C(=O)N1c1ncn[nH]1 (centres undefined) 31.6 µM
Cc1ccc(C(=O)O)cc1-c1ccc(/C=C2/NC(=O)N(c3ccccc3)C2=O)o1 7.08 µM
Cc1ccc(C(=O)O)cc1-n1c(C)cc(C=O)c1C 15.8 µM
CC(=O)c1ccc(NC(=O)c2ccc3nc(-c4ccco4)c(-c4ccco4)nc3c2)cc1 7.08 µM
CC(=O)NC1=NC(=O)/C(=C/c2cc(C)n(-c3cccc(C(=O)O)c3)c2C)S1 2 µM
Nc1ccc2c(c1Cl)C(=O)c1ccc(N)c(Cl)c1C2=O 3.55 µM
O=C(/C=C/c1c(Cl)nc2ccccn12)N1CCN(c2ccc(F)cc2)CC1 35.5 µM
CC(=O)c1ccc(NC(=O)c2noc3c2CCC3)cc1 50.1 µM
Cc1cc(C)c(C#N)c(SCc2ccccc2)n1 112 µM
O=C(CSc1nccc(=O)[nH]1)NCc1ccco1 31.6 µM
Cc1c(-c2ccc(Cl)cc2)oc(=O)c2c(N)n(-c3ccccc3)nc12 25.1 µM
CC1=CCC(C(=O)O)C(C(=O)Nc2ccc(-c3nc4ccc(C)cc4s3)cc2)C1 (centres undefined) 31.6 µM
Cc1ccc(C(=O)O)cc1-c1ccc(/C=C2\SC(=O)N(CC(=O)Nc3ccccc3)C2=O)o1 6.31 µM
Cc1ccc2nc(-c3ccncc3)cc(C(=O)Nc3ccc(OC(F)F)cc3)c2c1 70.8 µM
CCCCCc1nnc(NC(=O)Cc2cccs2)s1 25.1 µM
Cc1ccc(CN2C(=O)N/C(=C\c3ccc(-c4ccc(C(=O)O)cc4C)o3)C2=O)cc1 7.94 µM
Cc1cc(C=O)c(C)n1-c1cccc(C(=O)O)c1 7.94 µM
O=C(COC(=O)c1cc2c(s1)CCC2)Nc1ccc(F)cc1 12.6 µM
Cc1ccc(/C=C2/C(=O)c3ccc(C(=O)O)cc3C2=O)o1 14.1 µM
CC1(C)OC(=O)C(=Cc2ccc(-c3ccc(Cl)c(C(=O)O)c3)o2)C(=O)O1 14.1 µM
CCCCNC(=O)COC(=O)c1ccc(Cl)c(S(=O)(=O)N2CCCC2)c1 100 µM
O=C(O)C1CC=CCC1C(=O)Nc1ccccc1 (centres undefined) 14.1 µM
O=C(O)C1C2C=CC(C2)C1C(=O)NCCc1ccncc1 (centres undefined) 100 µM
Cc1ccc(NC(=O)c2noc3c2CCC3)cc1C 12.6 µM
O=C(O)c1cccc(-n2cccc2/C=C2\SC(=O)N(Cc3ccccc3F)C2=O)c1 11.2 µM
O=C(O)CNC(=O)CC1S/C(=N/N=C2/NC(=O)CS2)NC1=O (centres undefined) 89.1 µM
Cc1ccc(Oc2cc(-n3nc(C)cc3C)ncn2)cc1 112 µM
O=C(NN1C(=O)C2CC=C(Cl)CC2C1=O)c1ccncc1 (centres undefined) 31.6 µM
COc1ccc(S(=O)(=O)NCc2cccs2)cc1 112 µM
Cc1ccc(S(=O)(=O)N2CC=C(C(=O)NCc3ccc(F)cc3)CC2)cc1 28.2 µM
Cc1ccc(CNC(=O)c2ccc(-n3cccc3)cc2)cc1 12.6 µM
COC(=O)c1cc(NC(=O)c2ccc3c(c2)NC(=O)c2ccccc2S3)cc(C(=O)OC)c1 25.1 µM
Cc1ccc(NC(=O)CN2C(=O)N/C(=C/c3cccn3-c3ccc(C(=O)O)cc3)C2=O)cc1 0.282 µM
O=c1cc(CCl)nc2sc3ccccc3n12 14.1 µM
CS(=O)(=O)C1=NSC2=NC(=O)/C(=C\c3cccn3-c3ccc(Cl)cc3)C(=N)N21 5.01 µM
Cc1nc(S/C(=C/c2ccc(OCc3ccc(C(=O)O)cc3)cc2)C(=O)O)n[nH]1 35.5 µM
Cc1ccccc1NC(=O)CN1C(=O)S/C(=C\c2cccn2-c2cccc(C(=O)O)c2)C1=O 14.1 µM

Source: PubChem BioAssay (NCATS)
